The nature of experiment [1]: qHTS assay to test for compound auto fluorescence at 535 nm (green) in HEK293 cells (AID 720680).
Experiment [2] is described as follows: qHTS assay to test for compound auto fluorescence at 460 nm (blue) in HEK293 cell free culture (AID 720681). The gist of the method:
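Blue fluorescence (Ex 405/Em 460 nm, triamterene-equivalent) was read immediately after pin transfer of compound or DMSO into medium (DMEM, 10% FBS) without cells.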

The nature of experiment [3]: qHTS assay to test for compound auto fluorescence at 535 nm (green) in HEK293 cell free culture (AID 720682). The gist of the method: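 Compounds were pin-transferred into cell-free DMEM with 10% FBS, and green fluorescence was read at excitation 485 nm and emission 535 nm. Intensities were expressed as fluorescein-equivalent values.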
The nature of experiment [4]: qHTS assay to test for compound auto fluorescence at 590 nm (red) in HEK293 cell free culture (AID 720683). In short, it runs like this: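 Red-channel autofluorescence of compounds in culture medium (DMEM, 10% FBS), no cells, measured at 540/590 nm. Rose Bengal sodium is the reference fluorophore for equivalence.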
For orientation: Quantitative high-throughput screening tests each substance at several concentrations.

Experiment [5] is described as follows: qHTS assay to test for compound auto fluorescence at 590 nm (red) in HepG2 cell free culture (AID 720684). The gist of the method: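 Steps: dispense MEM/10% FBS medium, no cells; pin compound or DMSO vehicle; read red channel, Ex/Em 540/590 nm. Output given as Rose Bengal sodium equivalents.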
The nature of experiment [6]: qHTS assay to test for compound auto fluorescence at 460 nm (blue) in HepG2 cell free culture (AID 720685). In short, it runs like this: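 Compound (23 nL) or DMSO pinned into cell-free MEM with 10% FBS; blue fluorescence read at 405/460 nm excitation/emission, expressed as auto-fluorescence equivalency to triamterene.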
The nature of experiment [7]: qHTS assay to test for compound auto fluorescence at 535 nm (green) in HepG2 cell free culture (AID 720686).
Experiment [8] in a line: qHTS assay to test for compound auto fluorescence at 460 nm (blue) in HepG2 cells (AID 720687). The gist of the method: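 Blue-channel autofluorescence (Ex/Em 405/460 nm, triamterene-equivalent) was measured after 1 hr compound exposure at 37 C, 5% CO2. Cells were HepG2, plated overnight at 37 C in MEM plus 10% FBS.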
Experiment [9] addresses Glucocorticoid receptor (Homo sapiens) (UniProt P04150). The experiment in a line: qHTS assay to identify small molecule agonists of the glucocorticoid receptor (GR) signaling pathway (AID 720691; active = well fitted activation curve with a large enough effect in the signal ratio in the repeat runs, not every such curve was filed as active; inconclusive = weak or mixed curves, or effect the other way; inactive = no such curve, though single readings can be large or run the other way; the % refers to the signal ratio). Conditions: GR-bla HeLa, beta-lactamase reporter ratio, 18 h; activation: at 62.4 µM (top of the series). In short, it runs like this:
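Fluorescence intensity from LiveBLAzer B/G FRET substrate (2 h, room temperature) reports beta-lactamase expression driven by the glucocorticoid response element in GR-bla HeLa cells after 18 h compound exposure at 37 C.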

Experiment [10] in a line: qHTS assay to identify small molecule antagonists of the glucocorticoid receptor (GR) signaling pathway - cell viability counter screen (AID 720693). Note: nearly all actives have a fitted effect of over 55% in size.
Experiment [11] is described as follows: qHTS assay for identifying genotoxic compounds that show differential cytotoxicity against isogenic chicken DT40 cell lines with known DNA damage response pathways - wild type cell line (AID 743012). Note: nearly all actives have a fitted effect of over 60% in size. Note: potency is the fitted concentration of half-maximal effect. The gist of the method:
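Wild type DT40, 300 cells/well, ~0.5 h settle at 37 C/5% CO2; compounds in DMSO added by pintool; 40 h at 37 C/5% CO2; CellTiter-Glo, 30 min RT; luminescence.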

Experiment [12] in a line: qHTS assay for identifying genotoxic compounds that show differential cytotoxicity against isogenic chicken DT40 cell lines with known DNA damage response pathways - Rev3 mutant cell line (AID 743014). Note: nearly all actives have a fitted effect of over 55% in size. Note: potency is the fitted concentration of half-maximal effect.
Experiment [13] can be described thus: qHTS assay for identifying genotoxic compounds that show differential cytotoxicity against isogenic chicken DT40 cell lines with known DNA damage response pathways - Rad54/Ku70 mutant cell line (AID 743015). Note: nearly all actives have a fitted effect of over 60% in size. Note: potency is the fitted concentration of half-maximal effect.
The nature of experiment [14]: qHTS assay to identify small molecule antagonists of the androgen receptor (AR) signaling pathway - cell viability counter screen (AID 743033; note: nearly all actives have a fitted effect of over 45% in size).
The nature of experiment [15]: qHTS assay to identify small molecule antagonists of the androgen receptor (AR) signaling pathway using the MDA cell line - cell viability counter screen (AID 743041; note: nearly all actives have a fitted effect of over 45% in size). In short, it runs like this:
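Cells were plated at 3,000 per well and left 5 h. Compounds in DMSO were then pinned in, followed by R1881. After 16 h at 37C, CellTiter-Fluor fluorescence gave viability.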

Experiment [16] deals with Androgen receptor (Homo sapiens) (UniProt P10275). The experiment in a line: qHTS assay to identify small molecule antagonists of the androgen receptor (AR) signaling pathway (AID 743035; active = well fitted inhibition curve with a large enough effect in the signal ratio in the repeat runs, not every such curve was filed as active; inconclusive = weak or mixed curves, or effect the other way; inactive = no such curve, though single readings can be large or run the other way; the % refers to the signal ratio; note: potency is the fitted concentration of half-maximal effect). The gist of the method: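 Fluorescence from a beta-lactamase FRET substrate (LiveBLAzer B/G, 2 h, room temperature) measured inhibition of R1881-stimulated signaling in GeneBLAzer AR-UAS-bla HEK293 cells exposed to compound for 16 h at 37C.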
Chain of Androgen receptor (Homo sapiens) (P10275 whole entry, looked up): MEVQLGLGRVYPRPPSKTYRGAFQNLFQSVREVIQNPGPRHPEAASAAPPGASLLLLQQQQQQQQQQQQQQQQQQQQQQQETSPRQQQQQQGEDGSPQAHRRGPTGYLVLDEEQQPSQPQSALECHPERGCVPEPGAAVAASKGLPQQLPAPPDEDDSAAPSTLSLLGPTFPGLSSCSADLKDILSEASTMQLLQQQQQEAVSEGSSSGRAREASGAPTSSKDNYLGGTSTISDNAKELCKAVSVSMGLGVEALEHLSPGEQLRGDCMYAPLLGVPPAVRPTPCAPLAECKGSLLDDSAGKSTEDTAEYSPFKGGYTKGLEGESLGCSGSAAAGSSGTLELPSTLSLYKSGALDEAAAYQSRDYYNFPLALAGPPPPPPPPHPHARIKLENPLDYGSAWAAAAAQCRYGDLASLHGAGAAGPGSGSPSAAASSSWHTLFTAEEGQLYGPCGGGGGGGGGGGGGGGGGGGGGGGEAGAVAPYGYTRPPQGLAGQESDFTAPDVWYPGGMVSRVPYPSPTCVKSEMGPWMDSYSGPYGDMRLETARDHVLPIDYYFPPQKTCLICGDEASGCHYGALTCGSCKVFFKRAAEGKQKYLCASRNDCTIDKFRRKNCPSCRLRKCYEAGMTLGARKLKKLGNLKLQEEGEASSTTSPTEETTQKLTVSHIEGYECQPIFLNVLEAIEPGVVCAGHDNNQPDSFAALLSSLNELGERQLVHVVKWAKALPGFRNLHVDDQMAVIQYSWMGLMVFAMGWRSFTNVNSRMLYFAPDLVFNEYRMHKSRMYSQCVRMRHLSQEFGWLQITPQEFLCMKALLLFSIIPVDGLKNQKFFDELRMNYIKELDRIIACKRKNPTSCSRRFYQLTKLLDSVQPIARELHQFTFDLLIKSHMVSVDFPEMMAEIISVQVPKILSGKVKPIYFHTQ

The target is the same in experiment [17]. The experiment in a line: qHTS assay to identify small molecule agonists of the androgen receptor (AR) signaling pathway (AID 743036; active = well fitted activation curve with a large enough effect in the signal ratio in the repeat runs, with a control signal flat, not every such curve was filed as active; inconclusive = weak or mixed curves, or effect the other way; inactive = no such curve, though single readings can be large or run the other way; the % refers to the signal ratio; note: potency is the fitted concentration of half-maximal effect). In short, it runs like this: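 Activation was read as beta-lactamase FRET signal from LiveBLAzer B/G substrate, added for 2 h at room temperature. Before that, GeneBLAzer AR-UAS-bla GripTite (HEK293) cells had 16 h compound exposure at 37C.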

The target is the same in experiment [18]. The experiment in a line: qHTS assay to identify small molecule agonists of the androgen receptor (AR) signaling pathway using the MDA cell line (AID 743040; note: nearly all actives have a fitted effect of over 20% in size; note: potency is the fitted concentration of half-maximal effect). The gist of the method: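 Cells plated, 5 h at 37C/0% CO2; compound or DMSO pinned; 16 h at 37C; ONE-Glo added; luminescence measured after 30 min at room temperature. Reporter line: MDA-kb2 with MMTV-luciferase responsive to AR and GR.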

Experiment [19] shares this target. The experiment can be described thus: qHTS assay to identify small molecule antagonists of the androgen receptor (AR) signaling pathway using the MDA cell line (AID 743042; note: nearly all actives have a fitted effect of over 55% in size). The gist of the method: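 Antagonist mode: compounds plus R1881 agonist added to MDA-kb2 AR-luc cells, incubated 16 h at 37C. Luciferase reporter luminescence quantified, with multiplexed CellTiter-Fluor readout for cell viability.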

Calls of active or inactive are those of the source. Unless noted, calls come from the whole dose curve; as a rule, active = well fitted curve in the direction sought with a large enough effect in the repeat runs; inconclusive = weak or mixed curves; inactive = no such curve, though single readings can be large; an effect the other way counts as inactive or inconclusive.
% is set by controls: 0 for no effect and ±100 for the full control effect.

Chain of Glucocorticoid receptor (Homo sapiens) (P04150 whole entry, looked up): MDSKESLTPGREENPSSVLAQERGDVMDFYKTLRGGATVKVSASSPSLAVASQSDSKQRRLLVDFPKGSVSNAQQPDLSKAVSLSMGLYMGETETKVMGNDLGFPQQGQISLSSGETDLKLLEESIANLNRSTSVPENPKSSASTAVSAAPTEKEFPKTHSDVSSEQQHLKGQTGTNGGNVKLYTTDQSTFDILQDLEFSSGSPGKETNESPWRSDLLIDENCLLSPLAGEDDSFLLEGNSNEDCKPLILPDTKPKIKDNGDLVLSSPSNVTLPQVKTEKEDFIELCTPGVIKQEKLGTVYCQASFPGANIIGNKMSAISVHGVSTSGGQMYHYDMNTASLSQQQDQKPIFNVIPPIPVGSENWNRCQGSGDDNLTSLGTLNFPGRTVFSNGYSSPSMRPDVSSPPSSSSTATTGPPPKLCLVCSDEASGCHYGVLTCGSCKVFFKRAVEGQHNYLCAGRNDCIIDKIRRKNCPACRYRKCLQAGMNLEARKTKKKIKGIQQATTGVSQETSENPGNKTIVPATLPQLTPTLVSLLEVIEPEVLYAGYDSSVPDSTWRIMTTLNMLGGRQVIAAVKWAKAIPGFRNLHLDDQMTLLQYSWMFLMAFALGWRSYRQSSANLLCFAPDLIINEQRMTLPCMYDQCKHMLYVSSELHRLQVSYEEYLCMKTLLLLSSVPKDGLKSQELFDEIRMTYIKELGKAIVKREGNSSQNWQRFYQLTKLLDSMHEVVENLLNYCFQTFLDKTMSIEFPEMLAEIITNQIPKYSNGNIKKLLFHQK

Consider `CCCCCCCCCCCCCCCCCC(=O)[O][Al]`, for which the Potency result in [1], in experiment [2], in [3], in [4], in experiment [5] and in experiment [7] was “inactive” throughout. The Potency entry in [9], in [10], in experiment [11], in [12], in [13] and in experiment [14] was “inactive” each time. For the same molecule, the Potency result in experiment [15] is “inactive”. Also, the result in experiment [6] and in experiment [8] was inactive.
As to `C=CC[C@@H]1/C=C(\C)C[C@H](C)C[C@H](OC)[C@H]2O[C@@](O)(C(=O)C(=O)N3CCCC[C@H]3C(=O)O[C@H](/C(C)=C/[C@@H]3CC[C@@H](O)[C@H](OC)C3)[C@H](C)[C@@H](O)CC1=O)[C@H](C)C[C@@H]2OC`, the Potency result in [1], in experiment [2], in [3], in experiment [4], in [5] and in [7] was “inactive” each time. Also, the Potency entry in [9], in experiment [14], in [17], in [18] and in [19] was “inactive” in each case. Also, the outcome in [6] and in experiment [8] was inactive. Further, the Potency is 5.31 µM (active) in experiment [11], 4.22 µM (active) in experiment [12], 6.68 µM (active) in experiment [13] and 16.9 µM (active) in experiment [16].
Take `CC[C@@]1(O)C(=O)OCc2c1cc1n(c2=O)Cc2cc3c([N+](=O)[O-])cccc3nc2-1`: the Potency entry in experiment [1], in experiment [2], in experiment [3], in experiment [4], in [5] and in experiment [7] was “inactive” each time. In addition, in [14], the Potency entry was “inactive”. For the same molecule, the result in experiment [6] and in [8] was inactive. For the same molecule, the activation in experiment [9] was 5.3% [inconclusive] (active). Besides, the figures for the Potency in experiment [11], in experiment [12] and in [13] were 0.119 µM (active), 0.0944 µM (active) and 0.0841 µM (active), respectively.
As to `COC(=O)[C@H]1[C@H]2C[C@@H]3c4[nH]c5cc(OC)ccc5c4CCN3C[C@H]2C[C@@H](OC(=O)/C=C/c2cc(OC)c(OC)c(OC)c2)[C@@H]1OC`, the Potency entry in experiment [1], in experiment [2], in [3], in [4], in experiment [5] and in experiment [7] was “inactive” each time. For the same molecule, the Potency entry in [9], in experiment [10], in experiment [14], in experiment [18], in experiment [15] and in experiment [19] was “inactive” in each case. For the same molecule, the molecule was called inactive in experiment [6] and in experiment [8].
In the case of `Nc1c(Br)cc(Br)cc1CNC1CCC(O)CC1` (configuration not stated), the Potency entry in experiment [1], in [2], in [3], in experiment [4], in experiment [5] and in experiment [7] was “inactive” throughout. Moreover, the Potency result in [9], in experiment [10], in experiment [11], in [14], in experiment [16] and in experiment [15] was “inactive” throughout. In experiment [19], the Potency result is “inactive”. For the same molecule, the molecule was called inactive in experiment [6] and in experiment [8]. Further, the Potency in experiment [17] was 4.77 µM (active); in experiment [18] it was 1.88 µM (active).
For `O=C(OCc1ccccc1)c1cccnc1`, the Potency result in experiment [1], in experiment [2], in experiment [3], in experiment [4], in [5] and in [7] was “inactive” each time. Moreover, the Potency result in experiment [9], in experiment [10] and in experiment [15] was “inactive” each time. Moreover, the result in experiment [6] and in experiment [8] was inactive. Further, in experiment [13], the Potency was 6.68 µM (active).
Turning to `CC(C)NCC(O)COc1ccccc1-n1cccc1` (configuration not stated), the Potency entry in experiment [1], in experiment [2], in [3], in experiment [4], in [5] and in experiment [7] was “inactive” throughout. The Potency result in experiment [9], in [10], in experiment [12], in experiment [13], in experiment [14] and in experiment [15] was “inactive” in each case. Also, the call in [6] and in experiment [8] was inactive.

The values above are taken from PubChem BioAssay (Tox21).
